Measured values as given in ChEMBL document CHEMBL3988442, “University of Dundee, Small-Polar-MMV Screening Library” (2021).
The campaign covered roughly 69,000 compounds. About 950 (1.4%) showed an effect of 50% or more. The list comes from a sample in which strong results are over-represented; it also holds similar structures and randomly drawn compounds.

System: Mycobacterium tuberculosis
Assay: Cornell M. t heat shock assay; further: in the data most compounds retested in dose-response had high values
Type: functional, organism-based
Set-up: dose or concentration left out as unconfirmed

| SMILES | Percent Effect |
| --- | --- |
| CN(C)C(=O)CC1CC2(CCN(CC3CC3)CC2)c2cc(F)ccc21.O=C(O)C(F)(F)F (centres undefined) | -15.82% |
| O=C(COCCc1ccccc1)N1CCCC(n2cccn2)C1 (centres undefined) | 11.3% |
| Cc1csc([C@@H]2C[C@H]3CN(c4ncc(F)cn4)C[C@H]3O2)n1.O=C(O)C(F)(F)F | 25.07% |
| Cc1cccnc1N1CC2(CCN(Cc3cccnc3)C2)C1.O=C(O)C(F)(F)F.O=C(O)C(F)(F)F.O=C(O)C(F)(F)F | -27.63% |
| O=C(C1CC1)N1CC[C@@H]2[C@H](CC1)N(Cc1cccnc1)CCS2(=O)=O.O=C(O)C(F)(F)F.O=C(O)C(F)(F)F | -20.85% |
| Cl.c1cc(CNCc2ccc(Cn3cncn3)cc2)c2c(c1)OCCO2 | -1.246% |
| Cc1cnn(CCNCc2csc(-c3cccs3)n2)c1 | 25.75% |
| CC(C)(C)c1ncc(C(=O)NC(C(N)=O)c2ccccc2)s1 (centres undefined) | -32.92% |
| Cc1cccc(-c2noc(CN3CCOCC3C)n2)c1 (centres undefined) | -19.27% |
| COCCN(Cc1sccc1C)Cc1nccn1CCOC | -20.4% |
| Cc1noc(NC(=O)c2ccc(Br)s2)n1 | 103.3% |
| c1csc(-c2nc(CNCCn3cccn3)cs2)c1 | 10.7% |
| O=C(O)C(F)(F)F.O=C(c1ccc(F)cc1)N1CCC2(CCCN2CC2CC2)CC1 | -17.36% |
| COc1cccc2sc(N3CC(OC(C)=O)C3)nc12 | 4.303% |
| O=C(NCCc1cccnc1)c1nc2c(s1)CCCN2C(=O)C1CC1.O=C(O)C(F)(F)F | 31.31% |
| CC(C1CCN(Cc2ccc(OC(F)F)cc2)CC1)N1CCOCC1 (centres undefined) | 96.37% |
| CN(C)S(=O)(=O)N1C[C@H]2C[C@H](C(=O)Nc3ccccc3)[C@@H](C1)O2 | 3.45% |
| CN1CCCC(c2cccc(-c3cccc(Cl)c3)n2)C1 (centres undefined) | -13.07% |
| CCOc1cccc2c1OCC(=O)N(c1ccc3c(c1)OCCO3)C2 | 11.44% |
| CCOCC1CN(Cc2cnn(C)c2)Cc2c1cnn2CC.O=C(O)C(F)(F)F (centres undefined) | -24.32% |
| Cc1ccccc1C(C)NC(=O)Cc1c(C)nc2cc(=O)[nH]n2c1C (centres undefined) | 33.63% |
| CC(C1CCN(Cc2ccc(N(C)C)nc2)CC1)N1CCOCC1 (centres undefined) | -22.49% |
| Fc1ccc(-c2nc(CNCCn3cccn3)cs2)cc1 | 66.63% |
| COc1ccc(OCCNCc2c(C)nn(C)c2N(C)C)cc1.Cl | 36.3% |
| CC(Cn1cccn1)NCc1csc(-c2ccccc2F)n1 (centres undefined) | 54.47% |
| CSCC[C@@H](CO)Nc1nc(-c2ccccn2)nc2c1c(C)nn2C | 63.32% |
| CC(=O)c1c(C)nn(CC(=O)Nc2ccc(F)cc2)c1C | 21.2% |
| O=C(O)C(F)(F)F.O=C1COC2(CCN(CC3CCC3)CC2)CN1c1cncnc1 | -21.31% |
| COCC1CN(c2ccc(C)nn2)Cc2cnn(C)c21.O=C(O)C(F)(F)F.O=C(O)C(F)(F)F (centres undefined) | 33.23% |
